The subject of assay [1] is RAW-Dual. Kind of assay: NF-kB SEAP reporter activity, fold change vs agonist alone; cytotoxicity flag (confluency mask): not cytotoxic; higher = enhanced NF-kB activity. The method in brief:
(§1)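 Library stock was pin-tooled at 50 nL into 384-well plates of RAW-Dual macrophages (50,000 cells/well, DMEM), followed 1 h later by a PRR agonist, and the cells were kept at 37 °C, 5% CO2. Supernatant collected after 20 hours was read for IRF by QuantiLuc luminescence and for NF-κB by QuantiBlue absorbance at 620 nm. Reporter activity is fold change over agonist-alone wells, and a well counted as cytotoxic when its IncuCyte confluency was below 70% of agonist controls in both mask sets.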

In assay [2] the test system is RAW-Dual. In words: NF-kB SEAP reporter activity, fold change vs agonist alone; higher = enhanced NF-kB activity. Conditions: library stock concentration (final ~1000-fold dilution): 10 mM. The method in brief:
as §1

Assay [3] has as its system RAW-Dual. In words: NF-kB SEAP reporter activity, fold change vs agonist alone; cytotoxicity flag (confluency mask): cytotoxic (confluency <70% of control); higher = enhanced NF-kB activity. The method in brief: as §1
Where [4] appears, read: agonist: ODN 1826 (TLR9) 0.5 ug/mL.
Setting [5] is: agonist: Pam2CSK4 (TLR2/6) 0.1 ug/mL.
Where [6] appears, read: agonist: Pam3CSK4 (TLR2/1) 0.1 ug/mL.
Setting [7] is: cytotoxicity flag (confluency mask): not cytotoxic, agonist: Imiquimod (TLR7) […].
Setting [8] is: cytotoxicity flag (confluency mask): not cytotoxic, agonist: MPLA (TLR4) […].
Where [9] appears, read: cytotoxicity flag (confluency mask): cytotoxic (confluency <70% of control), agonist: Imiquimod (TLR7) […].
The mark [10] stands for this setting: cytotoxicity flag (confluency mask): cytotoxic (confluency <70% of control), agonist: MPLA (TLR4) […].

This is an account of results in the supplement of paper PMC10037445.

Whole data set: some 2,900 compounds, median “NF-kB SEAP reporter activity, fold change vs agonist alone” near 0.99, cut for the highest 2% near 2.6. This excerpt belongs to a sample that is enriched for the highest values.

Regarding `COCCOc1cc(F)c2c(Nc3ccc(NC(=O)Cn4cc(C(C)C)nn4)cc3)ncnc2c1` (library stock concentration (final ~1000-fold dilution): 10 mM), the “NF-kB SEAP reporter activity” value in the assay on RAW-Dual [1] (agonist: LPS (TLR4) 0.1 ug/mL) came out at 1.36; in the assay with RAW-Dual [1] (setting [4]), 0.989; in the assay on RAW-Dual [1] (setting [5]), 1.16; in the assay on RAW-Dual [1] (setting [6]) it was 1.24.

For the compound `COCCOc1cc(F)c2c(Nc3ccc(NC(=O)Cn4cc(C(C)C)nn4)cc3)ncnc2c1`, the “NF-kB SEAP reporter activity” value with RAW-Dual [2] (setting [7]) was found to be 1.14; with RAW-Dual [2] (setting [8]), 1.01.

For the compound `CC(C)c1cnn2c(NCc3ccccc3)cc(NCCCCCCN)nc12.Cl` (library stock concentration (final ~1000-fold dilution): 10 mM), the “NF-kB SEAP reporter activity” value in the assay with RAW-Dual [3] (agonist: LPS (TLR4) 0.1 ug/mL) was found to be 0.271; in the assay on RAW-Dual [3] (setting [4]) it was 0.234; in the assay with RAW-Dual [3] (setting [5]), 1.08; in the assay with RAW-Dual [3] (setting [6]), 1.5.

For `CC(C)c1cnn2c(NCc3ccccc3)cc(NCCCCCCN)nc12.Cl`, the “NF-kB SEAP reporter activity” value with RAW-Dual [2] (setting [9]) was 2.18; in the assay on RAW-Dual [2] (setting [10]), 0.882.

Consider `COc1cc2c(cc1NS(=O)(=O)c1ccc(Br)cc1C)n(C)c(=O)n2C`, for which the entries for the “NF-kB SEAP reporter activity” value with RAW-Dual [2] (setting [7]) and with RAW-Dual [2] (setting [8]) were 0.973 and 1.39, respectively.

As to `COc1ccccc1S(=O)(=O)Nc1ccc2c(c1)CN(C)C(=O)N2` (library stock concentration (final ~1000-fold dilution): 10 mM), the “NF-kB SEAP reporter activity” value in the assay with RAW-Dual [1] (agonist: LPS (TLR4) 0.1 ug/mL) was found to be 3.81; in the assay on RAW-Dual [1] (setting [4]), 2.25; in the assay on RAW-Dual [1] (setting [5]), 0.457; in the assay with RAW-Dual [1] (setting [6]), 1.4.

`COc1ccccc1N1CCN(CCCNc2cc(=O)n(C)c(=O)n2C)CC1.Cl`: the “NF-kB SEAP reporter activity” value with RAW-Dual [2] (setting [7]) amounted to 1.18; in the assay with RAW-Dual [2] (setting [8]) it was 0.935.

Consider `COc1ccccc1N1CCN(CCCNc2cc(=O)n(C)c(=O)n2C)CC1.Cl` (library stock concentration (final ~1000-fold dilution): 10 mM), for which the “NF-kB SEAP reporter activity” value in the assay with RAW-Dual [1] (agonist: LPS (TLR4) 0.1 ug/mL) amounted to 1.02; in the assay with RAW-Dual [1] (setting [4]), 0.978; in the assay with RAW-Dual [1] (setting [5]), 1.06; in the assay with RAW-Dual [1] (setting [6]) it was 1.17.

Consider `COc1ccccc1S(=O)(=O)Nc1ccc2c(c1)CN(C)C(=O)N2`, for which the “NF-kB SEAP reporter activity” value with RAW-Dual [2] (setting [7]) was 2.14; in the assay with RAW-Dual [2] (setting [8]), 2.51.

For the compound `COc1cc2c(cc1NS(=O)(=O)c1ccc(Br)cc1C)n(C)c(=O)n2C` (library stock concentration (final ~1000-fold dilution): 10 mM), the “NF-kB SEAP reporter activity” value with RAW-Dual [1] (agonist: LPS (TLR4) 0.1 ug/mL) came out at 1.73; in the assay with RAW-Dual [1] (setting [4]) it was 1.23; with RAW-Dual [1] (setting [5]), 0.828; in the assay with RAW-Dual [1] (setting [6]) it was 1.08.

`CN1C(=N)NC(C)(c2cc(NC(=O)c3ccc(F)cn3)ccc2F)CS1(=O)=O` (stereo not drawn) (library stock concentration (final ~1000-fold dilution): 10 mM): the “NF-kB SEAP reporter activity” value with RAW-Dual [1] (agonist: LPS (TLR4) 0.1 ug/mL) worked out at 0.906; in the assay on RAW-Dual [1] (setting [4]), 0.673; in the assay with RAW-Dual [1] (setting [5]) it was 0.747; in the assay on RAW-Dual [1] (setting [6]) it was 0.657.

As to `CN1C(=N)NC(C)(c2cc(NC(=O)c3ccc(F)cn3)ccc2F)CS1(=O)=O` (stereo not drawn), the “NF-kB SEAP reporter activity” value in the assay on RAW-Dual [2] (setting [7]) was 0.847; in the assay on RAW-Dual [2] (setting [8]), 0.931.

`O=C(O)CN1C(=O)c2cccc3cccc(c23)C1=O` (library stock concentration (final ~1000-fold dilution): 10 mM): the “NF-kB SEAP reporter activity” value in the assay with RAW-Dual [1] (agonist: LPS (TLR4) 0.1 ug/mL) amounted to 0.89; with RAW-Dual [1] (setting [4]) it was 0.942; in the assay on RAW-Dual [1] (setting [5]), 1.03; with RAW-Dual [1] (setting [6]), 1.06.

In the case of `O=C(CCCCCN1C(=O)c2cccc3cccc(c23)C1=O)NO` (library stock concentration (final ~1000-fold dilution): 10 mM), the “NF-kB SEAP reporter activity” value with RAW-Dual [3] (agonist: LPS (TLR4) 0.1 ug/mL) amounted to 3.67; in the assay on RAW-Dual [3] (setting [4]), 2.57; with RAW-Dual [3] (setting [5]), 1.28; with RAW-Dual [3] (setting [6]), 2.06.

In the case of `COc1ccc(-n2c(SCCCN3C(=O)c4cccc5cccc(c45)C3=O)nnc2-c2ccncc2)cc1`, the “NF-kB SEAP reporter activity” value with RAW-Dual [2] (setting [7]) was 1.08; in the assay with RAW-Dual [2] (setting [8]) it was 1.32.

In the case of `O=C(O)CN1C(=O)c2cccc3cccc(c23)C1=O`, the “NF-kB SEAP reporter activity” value in the assay with RAW-Dual [2] (setting [7]) is 0.931; in the assay on RAW-Dual [2] (setting [8]), 1.03.

For the compound `O=C(CCCCCN1C(=O)c2cccc3cccc(c23)C1=O)NO`, the “NF-kB SEAP reporter activity” value in the assay with RAW-Dual [2] (setting [9]) was found to be 1.51; in the assay with RAW-Dual [2] (setting [10]) it was 2.33.

Consider `COc1ccc(-n2c(SCCCN3C(=O)c4cccc5cccc(c45)C3=O)nnc2-c2ccncc2)cc1` (library stock concentration (final ~1000-fold dilution): 10 mM), for which the “NF-kB SEAP reporter activity” value with RAW-Dual [1] (agonist: LPS (TLR4) 0.1 ug/mL) was 2.06; in the assay with RAW-Dual [1] (setting [4]), 1.17; with RAW-Dual [1] (setting [5]), 1.3; in the assay on RAW-Dual [1] (setting [6]), 2.18.

For the compound `CCCCCOc1ccc(-c2ccc(-c3ccc(C(=O)NC4CC(O)C(O)NC(=O)C5C(O)C(C)CN5C(=O)C(C(C)O)NC(=O)C(C(O)C(O)c5ccc(O)cc5)NC(=O)C5CC(O)CN5C(=O)C(C(C)O)NC4=O)cc3)cc2)cc1` (stereo not drawn), the “NF-kB SEAP reporter activity” value in the assay on RAW-Dual [2] (setting [9]) is 1.67; in the assay with RAW-Dual [2] (setting [10]), 2.43.

`CCCCCOc1ccc(-c2cc(-c3ccc(C(=O)NC4CC(O)C(O)NC(=O)C5C(O)C(C)CN5C(=O)C(C(O)CC(N)=O)NC(=O)C(C(O)C(O)c5ccc(O)c(OS(=O)(=O)O)c5)NC(=O)C5CC(O)CN5C(=O)C(C(C)O)NC4=O)cc3)no2)cc1` (stereo not drawn) (library stock concentration (final ~1000-fold dilution): 10 mM water): the “NF-kB SEAP reporter activity” value was 1.2 in the assay on RAW-Dual [1] (agonist: LPS (TLR4) 0.1 ug/mL), 1.05 in the assay with RAW-Dual [1] (setting [4]), 0.968 with RAW-Dual [1] (setting [5]) and 1.09 with RAW-Dual [1] (setting [6]).

As for `CCCCCOc1ccc(-c2ccc(-c3ccc(C(=O)NC4CC(O)C(O)NC(=O)C5C(O)C(C)CN5C(=O)C(C(C)O)NC(=O)C(C(O)C(O)c5ccc(O)cc5)NC(=O)C5CC(O)CN5C(=O)C(C(C)O)NC4=O)cc3)cc2)cc1` (stereo not drawn) (library stock concentration (final ~1000-fold dilution): 10 mM), the “NF-kB SEAP reporter activity” value in the assay on RAW-Dual [3] (agonist: LPS (TLR4) 0.1 ug/mL) was determined as 3.72; in the assay on RAW-Dual [3] (setting [4]), 0.545; with RAW-Dual [3] (setting [5]), 1.28; in the assay with RAW-Dual [3] (setting [6]), 1.42.

`CCC(C)CC(C)CCCCCCCCC(=O)NC1CC(O)C(NCCN)NC(=O)C2C(O)CCN2C(=O)C(C(O)CCN)NC(=O)C(C(O)C(O)c2ccc(O)cc2)NC(=O)C2CC(O)CN2C(=O)C(C(C)O)NC1=O` (stereo not drawn) (library stock concentration (final ~1000-fold dilution): 10 mM water): the “NF-kB SEAP reporter activity” value was 1.29 with RAW-Dual [1] (agonist: LPS (TLR4) 0.1 ug/mL), 1.08 in the assay with RAW-Dual [1] (setting [4]), 1.09 in the assay with RAW-Dual [1] (setting [5]) and 0.968 in the assay on RAW-Dual [1] (setting [6]).
